For some assays here: Measured potencies and affinities stand elsewhere.

What all share (set-up): scale not given: direction of the effect not stated beside the values
Assay [1] addresses Protein translocase subunit SecA (Escherichia coli (strain K12)) (UniProt P10408). Description: Assay to Identify E. coli SecA ATPase Inhibitors. In kind it is functional. Conditions: 30 µM.
Assay [2] has as its target T1, Ubiquitin-activating enzyme e1, putative (Leishmania donovani (strain BPK282A1)) (UniProt E9BSI1).
T1 sequence (whole entry): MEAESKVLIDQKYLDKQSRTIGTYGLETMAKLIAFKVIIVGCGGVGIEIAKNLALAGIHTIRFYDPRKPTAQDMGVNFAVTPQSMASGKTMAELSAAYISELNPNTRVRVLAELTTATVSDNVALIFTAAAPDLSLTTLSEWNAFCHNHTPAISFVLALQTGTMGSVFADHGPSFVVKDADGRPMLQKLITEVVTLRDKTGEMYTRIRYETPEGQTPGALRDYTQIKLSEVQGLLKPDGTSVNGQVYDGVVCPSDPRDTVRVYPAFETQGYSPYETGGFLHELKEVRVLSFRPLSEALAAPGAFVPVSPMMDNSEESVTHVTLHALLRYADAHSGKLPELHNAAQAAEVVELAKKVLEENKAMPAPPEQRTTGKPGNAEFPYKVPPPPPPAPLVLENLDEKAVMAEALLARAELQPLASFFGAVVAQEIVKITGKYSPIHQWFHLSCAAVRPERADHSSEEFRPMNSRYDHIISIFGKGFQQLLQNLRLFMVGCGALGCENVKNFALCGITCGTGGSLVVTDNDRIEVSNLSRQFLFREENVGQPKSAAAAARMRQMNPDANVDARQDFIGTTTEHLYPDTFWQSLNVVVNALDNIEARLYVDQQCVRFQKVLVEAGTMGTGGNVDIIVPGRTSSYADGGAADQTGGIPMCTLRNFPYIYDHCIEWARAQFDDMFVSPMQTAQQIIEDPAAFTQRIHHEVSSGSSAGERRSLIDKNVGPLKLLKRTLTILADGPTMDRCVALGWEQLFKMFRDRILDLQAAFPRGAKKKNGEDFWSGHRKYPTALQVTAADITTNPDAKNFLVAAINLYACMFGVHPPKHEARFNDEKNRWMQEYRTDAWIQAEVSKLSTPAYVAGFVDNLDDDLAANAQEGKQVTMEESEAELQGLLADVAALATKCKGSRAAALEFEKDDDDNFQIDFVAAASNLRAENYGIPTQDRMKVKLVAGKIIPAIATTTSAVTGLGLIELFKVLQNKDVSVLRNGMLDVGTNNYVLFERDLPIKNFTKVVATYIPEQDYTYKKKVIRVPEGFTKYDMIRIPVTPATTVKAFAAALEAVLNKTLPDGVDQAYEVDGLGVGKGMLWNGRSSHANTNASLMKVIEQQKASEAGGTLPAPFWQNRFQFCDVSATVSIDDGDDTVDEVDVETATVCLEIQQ
As to the kind of experiment: Leishmania donovani Ubiquitin Activating Enzyme (LdE1). Format: functional. Conditions: 30 µM.

The target of assay [3] is Sialic acid-binding Ig-like lectin 9 (Homo sapiens) (UniProt Q9Y336). Description: Hs-Siglec9 ALPHAscreen SOP 20170721. Particulars: 10 µM. Background: Alpha assays give light when donor and acceptor beads are brought close together.
In the next assay the test system is Trypanosoma cruzi. As to the kind of experiment: Trypanosoma cruzi phosphomannomutase and mannose-1-phosphate guanylyltransferase assay. In kind it is functional. Conditions: 10 µM.
For assay [4], the target named is T2, Arginase-2, mitochondrial (Homo sapiens) (UniProt P78540).
T2 sequence (whole entry): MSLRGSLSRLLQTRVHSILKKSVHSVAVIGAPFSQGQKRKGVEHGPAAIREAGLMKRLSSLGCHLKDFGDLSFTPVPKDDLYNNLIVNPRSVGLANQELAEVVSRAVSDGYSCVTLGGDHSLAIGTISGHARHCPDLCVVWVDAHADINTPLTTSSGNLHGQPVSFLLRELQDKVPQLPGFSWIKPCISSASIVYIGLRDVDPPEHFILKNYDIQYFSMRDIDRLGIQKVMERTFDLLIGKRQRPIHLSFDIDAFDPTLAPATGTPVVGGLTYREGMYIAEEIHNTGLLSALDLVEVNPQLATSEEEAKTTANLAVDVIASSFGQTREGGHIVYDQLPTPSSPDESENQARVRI
As to the kind of experiment: in vitro enzyme assay to detect the production of urea directly proportional to the activity of Arginase II. Note: in the data most compounds retested in dose-response had high values. Format: functional. Conditions: 33.3 µM.

For assay [5], the target named is T3, Proteasome subunit beta (Trypanosoma cruzi) (UniProt O96673).
T3 sequence (whole entry): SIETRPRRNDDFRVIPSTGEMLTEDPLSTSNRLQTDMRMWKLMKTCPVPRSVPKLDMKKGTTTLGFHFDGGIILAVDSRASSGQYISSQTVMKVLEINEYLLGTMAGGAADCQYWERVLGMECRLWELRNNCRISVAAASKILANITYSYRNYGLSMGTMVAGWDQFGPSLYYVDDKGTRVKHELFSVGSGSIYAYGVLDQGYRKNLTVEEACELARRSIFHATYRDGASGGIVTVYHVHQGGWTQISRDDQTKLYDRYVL
Description: Trypanosoma cruzi proteasome chymotrypsin-like activity (TcProtChymo) assay. Note: in the data most compounds retested in dose-response had high values. Format: functional. Conditions: 9.37 µM.

For the next assay, the species on record is Homo sapiens. As to the kind of experiment: To identify inhibition of the IFN signalling (Jak-Stat) pathway via expression of an eGFP reporter gene under the control of an IFN-stimulated response element (ISRE) containing MxA promoter. Format: functional. Conditions: 30 µM. (In general: Reporter assays use an easily measured gene product as a stand-in for the process of interest.)

Assay [6] addresses T4, Tyrosyl-tRNA synthetase, putative (Trypanosoma cruzi (strain CL Brener)) (UniProt Q4DSP6).
T4 sequence (whole entry): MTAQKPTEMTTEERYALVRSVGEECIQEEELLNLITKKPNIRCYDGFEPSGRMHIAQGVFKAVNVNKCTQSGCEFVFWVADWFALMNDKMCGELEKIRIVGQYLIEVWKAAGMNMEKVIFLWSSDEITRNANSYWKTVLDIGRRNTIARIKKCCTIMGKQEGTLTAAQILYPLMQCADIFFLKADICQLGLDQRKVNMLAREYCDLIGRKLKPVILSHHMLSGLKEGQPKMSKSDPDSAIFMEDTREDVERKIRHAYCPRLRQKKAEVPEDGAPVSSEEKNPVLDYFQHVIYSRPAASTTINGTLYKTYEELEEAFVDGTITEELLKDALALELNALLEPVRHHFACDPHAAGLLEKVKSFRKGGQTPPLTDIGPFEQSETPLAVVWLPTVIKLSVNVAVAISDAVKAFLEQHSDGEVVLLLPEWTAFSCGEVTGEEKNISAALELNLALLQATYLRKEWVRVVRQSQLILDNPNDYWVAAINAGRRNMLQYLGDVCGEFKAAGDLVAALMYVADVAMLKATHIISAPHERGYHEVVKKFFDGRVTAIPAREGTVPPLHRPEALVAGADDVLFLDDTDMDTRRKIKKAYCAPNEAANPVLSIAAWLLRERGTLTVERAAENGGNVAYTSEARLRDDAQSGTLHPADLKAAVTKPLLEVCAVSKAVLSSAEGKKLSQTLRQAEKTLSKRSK
Description: Trypanosoma cruzi tyrosyl tRNA synthetase (TcYRS) _High Tyrosine SOP. Note: in the data most compounds retested in dose-response had high values. Format: functional. Particulars: 30 µM.

In assay [7] the target is T4, Tyrosyl-tRNA synthetase, putative (Trypanosoma cruzi (strain CL Brener)). As to the kind of experiment: Trypanosoma cruzi tyrosyl tRNA synthetase (TcYRS) SOP. Format: functional. Conditions: 30 µM.
The target in assay [8] is Chromo domain-containing protein 1 (Saccharomyces cerevisiae (strain ATCC 204508 / S288c) (Baker's yeast)) (UniProt P32657). As to the kind of experiment: ScCHD-1 Enzyme Inhibition Assay. Note: in the data most compounds retested in dose-response had high values. Format: functional. Particulars: 30 µM.
Chain of Chromo domain-containing protein 1 (Saccharomyces cerevisiae (strain ATCC 204508 / S288c) (Baker's yeast)) (P32657 whole entry, the tested form may be a part): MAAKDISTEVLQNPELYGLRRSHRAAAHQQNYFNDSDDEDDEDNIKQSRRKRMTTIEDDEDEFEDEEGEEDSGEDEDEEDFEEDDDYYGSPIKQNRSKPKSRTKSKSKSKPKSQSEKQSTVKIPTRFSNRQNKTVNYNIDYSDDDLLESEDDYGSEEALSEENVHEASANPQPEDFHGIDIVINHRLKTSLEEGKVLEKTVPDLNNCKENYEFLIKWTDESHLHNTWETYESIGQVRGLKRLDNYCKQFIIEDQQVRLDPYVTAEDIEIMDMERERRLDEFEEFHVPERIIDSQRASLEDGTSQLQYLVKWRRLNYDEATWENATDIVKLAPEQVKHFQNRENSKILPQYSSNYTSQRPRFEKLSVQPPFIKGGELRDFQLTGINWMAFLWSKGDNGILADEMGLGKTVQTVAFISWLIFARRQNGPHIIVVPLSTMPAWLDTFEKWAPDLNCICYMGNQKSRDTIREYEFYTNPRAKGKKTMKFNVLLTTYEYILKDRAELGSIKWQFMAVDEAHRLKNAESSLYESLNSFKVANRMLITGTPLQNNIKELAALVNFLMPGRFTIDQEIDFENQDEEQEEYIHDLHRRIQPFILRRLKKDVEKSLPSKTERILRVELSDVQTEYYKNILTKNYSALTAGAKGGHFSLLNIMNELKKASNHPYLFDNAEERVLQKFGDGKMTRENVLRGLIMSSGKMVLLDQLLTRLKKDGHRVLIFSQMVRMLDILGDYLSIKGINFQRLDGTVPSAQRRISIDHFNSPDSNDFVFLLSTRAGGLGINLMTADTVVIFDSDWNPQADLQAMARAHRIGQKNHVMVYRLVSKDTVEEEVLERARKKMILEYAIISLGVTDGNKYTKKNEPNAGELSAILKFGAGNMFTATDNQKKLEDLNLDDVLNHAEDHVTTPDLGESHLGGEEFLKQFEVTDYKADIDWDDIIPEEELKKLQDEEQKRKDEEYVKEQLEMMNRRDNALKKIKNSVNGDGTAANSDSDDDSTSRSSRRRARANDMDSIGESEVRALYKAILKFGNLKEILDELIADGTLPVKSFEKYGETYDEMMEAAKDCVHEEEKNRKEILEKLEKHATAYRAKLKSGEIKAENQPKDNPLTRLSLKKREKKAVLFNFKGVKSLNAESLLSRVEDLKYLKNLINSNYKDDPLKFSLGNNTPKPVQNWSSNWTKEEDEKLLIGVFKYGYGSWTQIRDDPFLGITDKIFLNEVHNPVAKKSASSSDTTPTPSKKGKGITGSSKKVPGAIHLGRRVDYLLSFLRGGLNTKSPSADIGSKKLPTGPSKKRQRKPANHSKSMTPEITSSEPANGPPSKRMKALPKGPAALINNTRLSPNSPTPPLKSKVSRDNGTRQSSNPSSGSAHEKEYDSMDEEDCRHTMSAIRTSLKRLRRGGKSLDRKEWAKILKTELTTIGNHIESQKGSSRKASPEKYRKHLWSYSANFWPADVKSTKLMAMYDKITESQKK

Chain of Protein translocase subunit SecA (Escherichia coli (strain K12)) (P10408 whole entry): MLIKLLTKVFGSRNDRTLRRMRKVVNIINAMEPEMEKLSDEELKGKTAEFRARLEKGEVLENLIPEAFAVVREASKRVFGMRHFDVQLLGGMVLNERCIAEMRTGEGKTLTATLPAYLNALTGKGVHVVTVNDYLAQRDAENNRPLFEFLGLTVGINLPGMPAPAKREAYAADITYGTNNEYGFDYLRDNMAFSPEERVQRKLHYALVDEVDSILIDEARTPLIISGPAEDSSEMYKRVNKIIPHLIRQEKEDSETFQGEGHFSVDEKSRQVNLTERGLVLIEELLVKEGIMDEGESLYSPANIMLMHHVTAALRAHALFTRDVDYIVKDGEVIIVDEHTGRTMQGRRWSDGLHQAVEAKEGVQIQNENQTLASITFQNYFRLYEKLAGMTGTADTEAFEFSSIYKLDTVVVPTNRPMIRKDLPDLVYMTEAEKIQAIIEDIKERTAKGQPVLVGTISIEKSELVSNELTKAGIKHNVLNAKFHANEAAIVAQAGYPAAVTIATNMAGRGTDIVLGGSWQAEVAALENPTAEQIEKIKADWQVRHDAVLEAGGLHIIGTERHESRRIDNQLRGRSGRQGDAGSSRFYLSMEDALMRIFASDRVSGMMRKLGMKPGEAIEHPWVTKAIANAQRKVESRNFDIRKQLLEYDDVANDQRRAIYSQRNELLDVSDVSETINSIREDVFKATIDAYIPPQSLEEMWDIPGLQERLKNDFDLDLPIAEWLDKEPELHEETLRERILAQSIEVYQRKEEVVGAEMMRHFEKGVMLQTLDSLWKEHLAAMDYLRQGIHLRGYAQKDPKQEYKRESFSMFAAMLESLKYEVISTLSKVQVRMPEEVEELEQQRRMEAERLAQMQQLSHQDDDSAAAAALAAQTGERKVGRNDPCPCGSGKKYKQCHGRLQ
Chain of Sialic acid-binding Ig-like lectin 9 (Homo sapiens) (Q9Y336 whole entry): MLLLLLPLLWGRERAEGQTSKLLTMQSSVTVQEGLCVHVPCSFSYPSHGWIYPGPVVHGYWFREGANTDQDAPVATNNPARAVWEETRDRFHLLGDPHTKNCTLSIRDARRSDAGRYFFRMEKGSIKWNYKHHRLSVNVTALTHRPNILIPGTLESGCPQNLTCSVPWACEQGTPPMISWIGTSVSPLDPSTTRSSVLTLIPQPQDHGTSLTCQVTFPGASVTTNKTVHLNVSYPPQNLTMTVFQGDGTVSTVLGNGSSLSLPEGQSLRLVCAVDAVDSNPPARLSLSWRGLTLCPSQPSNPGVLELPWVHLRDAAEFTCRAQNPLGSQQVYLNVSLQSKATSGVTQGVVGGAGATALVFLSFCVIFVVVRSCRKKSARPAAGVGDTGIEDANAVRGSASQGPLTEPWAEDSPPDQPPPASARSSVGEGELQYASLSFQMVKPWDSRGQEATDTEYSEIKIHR

As to `COCCN1C(=O)C[C@@H]2[C@H]1CCN2C(=O)COc1ccccc1`, the Percent Effect in assay [1] was -4.5%; in [2], 6.49%; in [3] it was -2.28%; in the assay on Trypanosoma cruzi, -3.02%; in assay [4], -4.86%; in assay [5], 15.6%. Also, the Percent Effect in the assay listed under Homo sapiens was -17.9%; in assay [6], 2.63%; in [7] it was 10.3%; in assay [8], -1.49%.
As to `CN(C)[C@@H]1CN(Cc2ccco2)C[C@@H]2CCCO[C@@H]21`, the Percent Effect is -2.22% in [1]; 6.49% in assay [2]; -4.86% in assay [3]; -5.16% with Trypanosoma cruzi; -1.22% in assay [4]; 9.27% in [5]. In addition, the Percent Effect is 3.2% in the assay filed under Homo sapiens, -0.526% in assay [6], 7.69% in assay [7] and -3.13% in [8].
With `O=S(=O)(c1ccccc1)N1CCCCC1c1cc[nH]n1` (stereo not given), the Percent Effect is -1.23% in assay [1]; 9.33% in assay [2]; -5.11% in assay [3]; -6.71% with Trypanosoma cruzi; -1.77% in assay [4]; 13.5% in [5]. In addition, the Percent Effect is 19.2% in the assay listed under Homo sapiens, -3.17% in assay [6], 0% in assay [7] and -28% in assay [8].
As to `CC(C)(C)c1cn2nc(N3CCOC(Cn4cncn4)C3)sc2n1` (stereo not given), the Percent Effect was -1.88% in [1]; 23.1% in assay [2]; -8.45% in assay [3]; 7.79% in the assay with Trypanosoma cruzi; -2.46% in assay [4]; 12.4% in [5]. Moreover, the Percent Effect in the assay listed under Homo sapiens was 13.8%; in [6] it was 3.35%; in assay [7] it was 22.9%; in [8] it was -5.11%.
In the case of `Cc1cn2c(n1)CCC(NC(=O)c1c[nH]c(C)n1)C2` (stereo not given), the Percent Effect in [1] was -6.87%; in [2] it was -10.7%; in assay [3] it was 1.48%; with Trypanosoma cruzi, 3.61%; in assay [4], 0%; in assay [5], 10.9%. Also, the Percent Effect in the assay filed under Homo sapiens was 17.2%; in assay [6], 3.68%; in [7], 7.69%; in [8], -13.6%.
On to `Cn1ncc(NCc2cccc(COC(C)(C)C)c2)c(Cl)c1=O`, for which the Percent Effect in assay [1] was -2.67%; in [2] it was 8%; in [3] it was 4.11%; in the assay on Trypanosoma cruzi, 1.81%; in assay [4], 5.32%; in assay [5] it was 3.31%. For the same molecule, the Percent Effect is 49.3% in the assay filed under Homo sapiens, 2.63% in assay [6], 10.3% in [7] and -8.54% in assay [8].
On to `Cc1csc(N2CCCN(C(=O)c3cnns3)CC2)n1`, for which the Percent Effect in assay [1] is -2.47%; in assay [2] it was -2.67%; in assay [3] it was -0.659%; in the assay with Trypanosoma cruzi, -0.803%; in assay [4], -1.33%; in assay [5], -0.255%. In addition, the Percent Effect is -0.448% in the assay listed under Homo sapiens, 0.526% in assay [6], 0% in assay [7] and 4.48% in assay [8].
Take `Cc1ccc2oc(C(=O)N3CCc4nnc(N(C)C)cc4C3)cc2n1`: the Percent Effect in assay [1] is -3.69%; in assay [2], 10.7%; in [3], 5.58%; with Trypanosoma cruzi, 3.21%; in [4] it was 0.887%; in assay [5], 12.8%. Besides, the Percent Effect was 4.8% in the assay listed under Homo sapiens, 4.74% in assay [6], 5.13% in assay [7] and -10.7% in assay [8].
Take `CC(C)NC(=O)C1CN(C(=O)c2ccco2)CC12CCOCC2` (stereo not given): the Percent Effect is -1.7% in assay [1]; 9.09% in [2]; -6.62% in [3]; 3.41% in the assay with Trypanosoma cruzi; 3.24% in assay [4]; 10.2% in assay [5]. The Percent Effect was -3.41% in the assay filed under Homo sapiens, 8.95% in assay [6], 12.8% in assay [7] and -4.15% in assay [8].
As for `COCc1nc(C(=O)NS(=O)(=O)c2cc(F)ccc2F)cs1`, the Percent Effect is -3.64% in assay [1]; -2.56% in assay [2]; -5.81% in assay [3]; -1.41% in the assay with Trypanosoma cruzi; -1.64% in assay [4]; -0.939% in assay [5]. Also, the Percent Effect in the assay filed under Homo sapiens is 22.9%; in [6], -0.478%; in [7] it was -6.02%; in assay [8] it was 4.47%.
As to `Cc1nc(-c2ccccc2F)sc1C(=O)N1CCN(C)CC1`, the Percent Effect was -7.34% in [1]; 2.7% in [2]; 4.45% in assay [3]; -0.679% in the assay with Trypanosoma cruzi; -3.85% in [4]; 18.5% in assay [5]. Also, the Percent Effect in the assay filed under Homo sapiens is 4.62%; in assay [6], 3.72%; in assay [7], 12.2%; in assay [8], -3.18%.
